Where a name gives a salt, the structure may show the parent alone. ± gives the standard deviation of the averaged measurements.

The test system of the assay is mESC LDLR-Dup GFP reporter (SpCas9 MH-deletion repair). Nature of the assay: fraction of GFP+ cells relative to DMSO control (fold change); higher = more MH-deletion repair to in-frame LDLR (or more editing). The note with it: 2 µM; 7 days post-transfection.
On to `COc1ccc(Cn2ccc3ccc(C(=O)NO)cc32)cc1`, for which the “fraction of GFP+ cells” value was 0.5 ± 0.072.

Turning to `CCc1ccc(CCOc2ccc(CC3SC(=O)NC3=O)cc2)nc1` (centres undefined) [Pioglitazone HCl], the “fraction of GFP+ cells” value worked out at 1.11 ± 0.13.

With `O=C(NC(NC(=S)Nc1ccc(F)c([N+](=O)[O-])c1)C(Cl)(Cl)Cl)C(c1ccccc1)c1ccccc1` (centres undefined), the “fraction of GFP+ cells” value was 0.561 ± 0.13.

With `CN1CCN(c2ccc(Nc3ncc4cc(C#N)c(=O)n(C5CCCC5)c4n3)cc2)CC1`, the “fraction of GFP+ cells” value came out at 0.705 ± 0.077.

In the case of `CC(C)c1cnn2c(NCc3ccccc3)cc(NCCCCCCN)nc12`, the “fraction of GFP+ cells” value was found to be 1.07 ± 0.18.

With `CN(CCOc1ccc(CC2SC(=O)NC2=O)cc1)c1ccccn1` (centres undefined) [Rosiglitazone maleate], the “fraction of GFP+ cells” value is 1.52 ± 0.23.

As for `CC(C)(CNC(=O)c1cccc(-c2noc(C(F)(F)F)n2)c1)c1coc(-c2ccccc2)n1`, the “fraction of GFP+ cells” value is 0.849 ± 0.2.

With `Nc1nc(F)nc2c1ncn2[C@@H]1O[C@H](CO)[C@@H](O)[C@@H]1O` [Fludarabine], the “fraction of GFP+ cells” value amounted to 0.867 ± 0.35.

On to `CNNCc1ccc(C(=O)NC(C)C)cc1` [Procarbazine HCl], for which the “fraction of GFP+ cells” value worked out at 1.04 ± 0.053.

In the case of `CS(=O)(=O)c1ccc(-c2cnc(N)c(C(=O)Nc3ccccc3)n2)cc1`, the “fraction of GFP+ cells” value was found to be 0.582 ± 0.061.

As to `O=C(Nc1ccccc1-c1cn2c(CN3CCNCC3)csc2n1)c1cnc2ccccc2n1`, the “fraction of GFP+ cells” value stood at 1.19 ± 0.68.

Regarding `CC(C)(C)OC(=O)Nc1ccc(-c2cc(C(=O)NCCCCCCC(=O)NO)no2)cc1`, the “fraction of GFP+ cells” value was determined as 0.902 ± 0.059.

`O=C(CCCCCCC(=O)Nc1ccc([C@H]2O[C@@H](CSc3nc(-c4ccccc4)c(-c4ccccc4)o3)C[C@@H](c3ccc(CO)cc3)O2)cc1)NO` [Tubacin]: the “fraction of GFP+ cells” value worked out at 0.972 ± 0.16.

In the case of `CC(C)OC(=O)[C@H](C)N[P@](=O)(OC[C@H]1O[C@@H](n2ccc(=O)[nH]c2=O)[C@](C)(F)[C@@H]1O)Oc1ccccc1` [Sofosbuvir (PSI-7977, GS-7977)], the “fraction of GFP+ cells” value is 1.03 ± 0.4.

On to `NC1CCN(c2c(F)cc3c(=O)c(C(=O)O)cn(C4CC4)c3c2Cl)C1` (centres undefined) [Clinafloxacin], for which the “fraction of GFP+ cells” value came out at 0.685 ± 0.25.

As to `COc1cc2c(cc1O)CC[C@@H]1[C@@H]2CC[C@]2(C)[C@@H](O)CC[C@@H]12` [2-Methoxyestradiol (2-MeOE2)], the “fraction of GFP+ cells” value is 0.441 ± 0.088.

As to `NCCOc1cc(C(=O)Nc2cc(OCCN)c3ccccc3n2)nc(C(=O)Nc2cc(OCCN)c3ccccc3n2)c1` [Pyridostatin Trifluoroacetate Salt], the “fraction of GFP+ cells” value is 0.824.

Regarding `Cc1cn([C@H]2O[C@@H](CO)[C@H](O)[C@H]2F)c(=O)[nH]c1=O` [Clevudine], the “fraction of GFP+ cells” value came to 0.898 ± 0.28.

`COc1nc(N)nc2c1ncn2[C@@H]1O[C@H](CO)[C@@H](O)[C@@H]1O` [Nelarabine]: the “fraction of GFP+ cells” value stood at 1.12 ± 0.14.

On to `CCCCCOC(=O)Nc1nc(=O)n([C@@H]2O[C@H](C)[C@@H](O)[C@H]2O)cc1F` [Capecitabine], for which the “fraction of GFP+ cells” value was found to be 0.922 ± 0.39.

On to `CC1COc2c(N3CCN(C)CC3)c(F)cc3c(=O)c(C(=O)O)cn1c23` (centres undefined) [Ofloxacin], for which the “fraction of GFP+ cells” value is 1.08 ± 0.19.

For the compound `C=C1C(=O)O[C@H]2[C@H]1CC/C(C)=C/CC[C@@]1(C)O[C@@H]21` [(-)-Parthenolide], the “fraction of GFP+ cells” value stood at 0.606 ± 0.018.

As for `O=c1c(-c2ccc(O)cc2)coc2cc(O)ccc12` [Daidzein], the “fraction of GFP+ cells” value amounted to 0.115 ± 0.039.

As for `CNCc1ccc(-c2cc(-c3nc(-c4ccc(S(=O)(=O)C(C)C)cc4)cnc3N)on2)cc1`, the “fraction of GFP+ cells” value stood at 0.301 ± 0.12.

Values taken from the supplement of paper PMC8387472.
